Assay results as given in PubChem BioAssay (Tox21).
“And” between values parts separate entries of the source, which are not always exact repeats. Equal entries are not always repeated. Results filed as inconclusive are left out. A call without a number means that no potency is given here. The source made the active and inactive calls. Calls follow the shape of the dose curve; as a rule, active = well fitted inhibition curve with a large enough effect in the repeat runs; inconclusive = weak or mixed curves; inactive = no such curve, though single readings can be large or run the other way.

biological target: Cytochrome P450 2C19 (Homo sapiens) (UniProt P33261); assay: Cytochrome P450 Family 2 Subfamily C Member 19 (CYP2C19) small molecule antagonists: luciferase reporter qHTS assay (AID 1671197); conditions: P450-Glo CYP2C19 enzyme, luciferin luminescence, 1 h; series mostly up to 115 µM; also: nearly all actives have a fitted effect of over 65% in size
Sequence (P33261 whole entry, looked up): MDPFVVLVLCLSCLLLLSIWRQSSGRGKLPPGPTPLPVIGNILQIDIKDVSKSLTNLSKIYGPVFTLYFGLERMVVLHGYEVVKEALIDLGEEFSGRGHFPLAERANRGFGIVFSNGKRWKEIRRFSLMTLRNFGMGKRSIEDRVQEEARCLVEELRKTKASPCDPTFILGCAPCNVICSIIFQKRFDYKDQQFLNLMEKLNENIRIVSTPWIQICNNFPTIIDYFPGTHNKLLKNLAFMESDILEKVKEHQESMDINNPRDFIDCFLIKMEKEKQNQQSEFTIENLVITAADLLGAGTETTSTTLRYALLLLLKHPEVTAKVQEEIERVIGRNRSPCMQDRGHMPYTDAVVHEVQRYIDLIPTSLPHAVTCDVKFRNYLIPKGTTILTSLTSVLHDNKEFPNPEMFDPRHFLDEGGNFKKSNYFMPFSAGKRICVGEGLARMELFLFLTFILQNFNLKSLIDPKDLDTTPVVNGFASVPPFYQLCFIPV
How it was run: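 Inhibition of CYP2C19 was scored from loss of luminescence in a P450-Glo proluciferin substrate assay, NADPH-started and run 1 h at 37C, with ketoconazole as positive control.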
Potency is read from the fitted curve at half-maximal effect.

| Compound | Potency | activity change, negative = inhibition |
| --- | --- | --- |
| COC(=O)c1ccccc1C | inactive | – |
| COC(C)=O | inactive | – |
| CC(C)CCOC(=O)/C=C/c1ccccc1 | 63.5 µM (active) | – |
| Cc1cccc(C)c1NC(=O)c1ccc(N)cc1 | inactive | – |
| C=CCn1c(=O)n(CC=C)c(=O)n(CC=C)c1=O | 1.12 µM (active) | – |
| CC(C)Cn1cnc2c(N)nc3ccccc3c21 | – | 10.1% [at 23.6 µM] (inactive) |
| Sc1nc2ccccc2s1 | 7.96 µM (active) | – |
| O=C(/C=C/c1ccc(O)c(O)c1)O[C@@H](C(=O)O)[C@@H](OC(=O)/C=C/c1ccc(O)c(O)c1)C(=O)O | inactive | – |
| Cc1c(F)c(N2CCNC(C)C2)cc2c1c(=O)c(C(=O)O)cn2C1CC1 (stereo not drawn) | inactive | – |
| OC[C@@H](O)[C@@H](O)CO | inactive | – |
| CCCCCc1ccc(Cl)cc1 | inactive | – |
| CCOC(=O)Cn1cccc1-c1nc(-c2ccc(OC)cc2)c(-c2ccc(OC)cc2)s1 | 3.89 µM (active) | – |
| C=Cc1cccc(C)c1 | inactive | – |
| Nc1nc(N)nc(-c2cc(Cl)ccc2Cl)n1 | inactive | – |
| O=C1OC2(c3ccc(O)cc3Oc3cc(O)ccc32)c2ccc(N=C=S)cc21 | 72.3 µM (active) | – |
| CCCCC(CC)COC(=O)CCCCC(=O)OCc1ccccc1 (stereo not drawn) | 35.6 µM (active) | – |
| Cc1c(C)c2c(c(C)c1OC(=O)c1cccnc1)CC[C@@](C)(CCC[C@H](C)CCC[C@H](C)CCCC(C)C)O2 | inactive | – |
| [Cu+] | 2.24 µM (active) | – |
| O=C(O)c1cc(-c2ccc(F)cc2F)ccc1O | inactive | – |
| O=C1c2ccccc2C(=O)N1SC1CCCCC1 | 25.2 µM (active) and 39.9 µM (active) | – |
| NC(=S)NC(N)=S | 20 µM (active) | – |
| C=CCCC(=O)/C=C/C1C(C)=CCCC1(C)C (stereo not drawn) | 17.8 µM (active) | – |
| OC[C@H]1O[C@H](O[C@H]2O[C@H](CO)[C@@H](O)[C@H](O)[C@H]2O)[C@H](O)[C@@H](O)[C@@H]1O | inactive | – |
